Experimental findings from the supplement of paper PMC11634586 are described below.

Where a name gives a salt, the structure may show the parent alone. A number with no mark means an inactive call.

The experiment relates to NCI-H1688. As to the kind of experiment: inhibition of cell viability relative to untreated control (fraction); higher = stronger growth inhibition, active = 0.5 or more. The note with it: 30 µM; 24 h. As for the experimental part:
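Natural product library (TargetMol, 640 compounds) screened on NCI-H1688 SCLC cells at 30 µM for 24 h; viability by CCK-8 absorbance at 450 nm, normalised to untreated control and expressed as inhibition rate (fraction). Compounds with >50% reduction in viability were selected as hits.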
For the molecule `C[C@H]1[C@H](C)CC[C@]2(C(=O)O)CC[C@]3(C)C(=CC[C@@H]4[C@@]5(C)CC[C@H](O)C(C)(C)[C@@H]5CC[C@]43C)[C@H]12` [Ursolic acid], the “inhibition of cell viability” value is 1.01 (active).

With `C=C1CC[C@H](O)C/C1=C/C=C1\CCC[C@]2(C)[C@@H]([C@H](C)/C=C/[C@H](C)C(C)C)CC[C@@H]12` [Vitamin D2], the “inhibition of cell viability” value is -0.0632.

As for `C[C@H]1[C@H](C)CC[C@]2(C(=O)O[C@@H]3O[C@H](CO[C@@H]4O[C@H](CO)[C@@H](O[C@@H]5O[C@@H](C)[C@H](O)[C@@H](O)[C@H]5O)[C@H](O)[C@H]4O)[C@@H](O)[C@H](O)[C@H]3O)CC[C@]3(C)C(=CC[C@@H]4[C@@]5(C)C[C@@H](O)[C@H](O)[C@@](C)(CO)[C@@H]5[C@H](O)C[C@]43C)[C@H]12` [Madecassoside], the “inhibition of cell viability” value is 0.808 (active).

Take `C[C@H](CCC(=O)O)[C@H]1CC[C@H]2[C@@H]3[C@H](O)C[C@@H]4C[C@H](O)CC[C@]4(C)[C@H]3CC[C@]12C` [Chenodeoxycholic acid]: the “inhibition of cell viability” value is 0.152.

Regarding `CC(=O)Oc1cc(C)c(OC(C)=O)c2ccccc12` [Menadiol Diacetate], the “inhibition of cell viability” value is 0.384.

Take `COc1cc2c(c(OC)c1OC)-c1c(cc3c(c1OC)OCO3)CC(C)C(C)C2` (stereo not given) [Schizandrin B]: the “inhibition of cell viability” value is -0.0395.

Take `NCCc1ccc(O)c(O)c1` [Dopamine hydrochloride]: the “inhibition of cell viability” value was 0.0465.

For `C=C1CC[C@H]2C(=C)CC[C@H]3C(=C)C(=O)O[C@@H]3[C@@H]12` [Dehydrocostus Lactone], the “inhibition of cell viability” value is 0.992 (active).

As to `CCCCCC=CCC=CCCCCCCCC(=O)OC(COC(=O)CCCCCCCCCCCCCCC)COP(=O)([O-])OCC[N+](C)(C)C` [L-α-Phosphatidylcholine], the “inhibition of cell viability” value was 0.136.

With `NC(=O)NC1NC(=O)NC1=O` (stereo not given) [Allantoin], the “inhibition of cell viability” value is 0.00777.

For the molecule `CC(=O)O[C@H]1C[C@@]2(C)[C@@H](C[C@@H](O)[C@H]3[C@@]4(C)CC[C@@H](O)[C@@H](C)[C@@H]4CC[C@@]32C)/C1=C(\CCC=C(C)C)C(=O)O` [Fusidine], the “inhibition of cell viability” value was -0.0194.

In the case of `O=c1c2ccccc2oc2ccccc12` [Xanthone], the “inhibition of cell viability” value is -0.129.

Take `O=C(O)C1=CO[C@@H](O[C@@H]2O[C@H](CO)[C@@H](O)[C@H](O)[C@H]2O)[C@@H]2C(CO)=CC[C@H]12` [Geniposidic Acid]: the “inhibition of cell viability” value is -0.0628.

For `CC1(C)CCC[C@](C)([C@H]2CC[C@]3(C)[C@@H]2[C@H](O)C[C@@H]2[C@@]4(C)CC[C@H](O)C(C)(C)[C@@H]4CC[C@]23C)O1` [Panaxadiol], the “inhibition of cell viability” value was -0.0255.

With `CC1(C)CC[C@]2(C(=O)O[C@@H]3O[C@H](CO[C@@H]4O[C@H](CO)[C@@H](O)[C@H](O)[C@H]4O)[C@@H](O)[C@H](O)[C@H]3O)CC[C@]3(C)C(=CC[C@@H]4[C@@]5(C)CC[C@H](O[C@@H]6OC[C@H](O)[C@H](O)[C@H]6O)[C@@](C)(CO)[C@@H]5CC[C@]43C)[C@@H]2C1` [Asperosaponin Ⅵ], the “inhibition of cell viability” value is 0.0344.

Consider `C[C@H](CCC(=O)NCC(=O)O)[C@H]1CC[C@H]2[C@@H]3[C@H](O)C[C@@H]4C[C@H](O)CC[C@]4(C)[C@H]3C[C@H](O)[C@]12C` [Glycocholic acid], for which the “inhibition of cell viability” value was -0.11.

Take `C[N+](C)(C)CC(O)CC(=O)[O-]` (stereo not drawn) [L(-)-Carnitine]: the “inhibition of cell viability” value was 0.123.

On to `O=c1c(-c2ccc(O)cc2)coc2cc(O)ccc12` [Daidzein], for which the “inhibition of cell viability” value was 0.0274.

For the molecule `O[C@H]1[C@H]2c3cc4c(cc3CN3CCC(=C[C@@H]1O)[C@H]23)OCO4` [Lycorine chloride], the “inhibition of cell viability” value was 0.931 (active).

As for `CC(C)=CCCC(C)CCO` (stereo not given) [Citronellol], the “inhibition of cell viability” value was 0.283.

For the molecule `COc1ccc(CC(=O)O)cc1OC` [Homoveratrumic acid], the “inhibition of cell viability” value was 0.0253.

On to `C=C(C)[C@@H]1CC[C@]2(CO)CC[C@]3(C)[C@H](CC[C@@H]4[C@@]5(C)CC[C@H](O)C(C)(C)[C@@H]5CC[C@]43C)[C@@H]12` [Betulin], for which the “inhibition of cell viability” value is 0.831 (active).

Take `COc1cc2c(cc1OC)[C@@H]1Cc3ccc(OC)c(OC)c3CN1CC2` [Tetrahydropalmatine]: the “inhibition of cell viability” value was 0.242.

`CCCCCCCCCC[C@H](C(=O)O)[C@]1(C(=O)O)CCC(=O)O1` [Spiculisporic Acid]: the “inhibition of cell viability” value was 0.104.

Take `O=C(CCc1ccc(O)cc1)c1c(O)cc(O)cc1O` [Phloretin]: the “inhibition of cell viability” value is -0.0149.

Regarding `COC(=O)Nc1nc2cc(C(=O)c3cccs3)ccc2[nH]1` [Nocodazole], the “inhibition of cell viability” value was 0.75 (active).

Turning to `CC12CCC(CC1=O)C2(C)C` (stereo not given) [Camphor], the “inhibition of cell viability” value was -0.239.

In the case of `C=C(C)[C@H]1CC=C(C)CC1` [(R)-(+)-Limonene], the “inhibition of cell viability” value was 0.281.

Take `CC1(C)CC[C@]2(C)CC[C@]3(C)C(=CC[C@@H]4[C@@]5(C)CC[C@@H](O)[C@](C)(C(=O)O)[C@@H]5CC[C@]43C)[C@@H]2C1`: the “inhibition of cell viability” value was 0.314.

Turning to `O=c1ccc2cc(O)c(O)cc2o1` [Esculetin], the “inhibition of cell viability” value is 0.643 (active).

On to `CC1=CC(=O)CC(C)(C)[C@@]1(O)/C=C/C(C)=C\C(=O)O` [Abscisic acid], for which the “inhibition of cell viability” value is -0.139.

In the case of `CC(C)=CCC[C@](C)(O[C@@H]1O[C@H](CO)[C@@H](O)[C@H](O)[C@H]1O)[C@H]1CC[C@]2(C)[C@@H]1[C@H](O)C[C@@H]1[C@@]3(C)CC[C@H](O)C(C)(C)[C@@H]3[C@@H](O[C@@H]3O[C@H](CO)[C@@H](O)[C@H](O)[C@H]3O[C@@H]3OC[C@@H](O)[C@H](O)[C@H]3O)C[C@]12C` [Notoginsenoside R1], the “inhibition of cell viability” value was -0.0107.

For `OC[C@@H](O)[C@@H](O[C@H]1O[C@H](CO)[C@@H](O)[C@H](O)[C@H]1O)[C@H](O)[C@@H](O)CO` [Maltitol], the “inhibition of cell viability” value was 0.0233.

Consider `O=C(O[C@@H]1Cc2c(O)cc(O)cc2O[C@@H]1c1ccc(O)c(O)c1)c1cc(O)c(O)c(O)c1` [(-)-Epicatechin gallate], for which the “inhibition of cell viability” value was 0.121.

`Cc1nc(C)c(C)nc1C` [Ligustrazine hydrochloride]: the “inhibition of cell viability” value is -0.157.

On to `C[C@H](O)[C@H]1CC[C@H]2[C@@H]3CC[C@@H]4C[C@H](O)CC[C@]4(C)[C@H]3CC[C@]12C` [5Beta-Pregnane-3Alpha,20alpha-Diol], for which the “inhibition of cell viability” value was -0.113.

Take `Nc1ncnc2c1ncn2[C@@H]1O[C@H](COP(=O)(O)O)[C@@H](O)[C@H]1O` [Adenosine 5'-monophosphate]: the “inhibition of cell viability” value is -0.0048.

As to `O=C1O[C@H]([C@@H](O)CO)C(O)=C1OP(=O)(O)O` [Sodium L-ascorbyl-2-phosphate], the “inhibition of cell viability” value is 0.0357.

For `N[C@H]1C(O)O[C@H](CO)[C@@H](O)[C@@H]1O` (stereo not given in full) [Glucosamine], the “inhibition of cell viability” value is -0.173.

Take `Cc1ccc(C(C)C)cc2c(C)ccc1-2` [Guaiazulene]: the “inhibition of cell viability” value is 0.0813.
